# Data: ChEMBL document CHEMBL3988442, “University of Dundee, Small-Polar-MMV Screening Library” (2021)
# Hit rate of the full screen: of about 48,000 compounds, about 13,000 (27%) showed an effect of 50% or more. This is one part of the list.
# System: Wolbachia pipientis
# Test: Anti-Wolbachia Cell-Based Screen
# Format: functional
# Set-up: scale not given: in the data most compounds retested in dose-response had high values
# Conditions: 5 µM
row,SMILES,Percent Effect [%]
1,CCS(=O)(=O)c1ccc(N2CCC(N)CC2)cc1,-6.106
2,CN(Cc1ccc(F)cc1)C(=O)NCC1(N2CCOCC2)CCSC1 (centres undefined),-20.26
3,COc1cc(C(=O)N2Cc3cnc(C(C)(C)C)nc3C2)ccn1,-33.89
4,COc1cccc(N2CCC(CNC(=O)N(C)Cc3ccco3)C2)c1 (centres undefined),-2.761
5,O=C(NCC1CC2(CO1)CN(c1ncccn1)C2)C1CCC1 (centres undefined),124.3
6,CCCC1CN(CCOC)C(=O)c2cccnc2O1 (centres undefined),110.6
7,CCC1CCCCCN1C(=O)c1cc(C#N)c(SC)[nH]c1=O (centres undefined),95.93
8,Cc1ccccc1CN1CCC(CNC(=O)Cn2cncn2)CC1,9.92
9,O=C(NCCNc1ncccn1)C1CCN(CC(F)(F)F)CC1,1.799
10,Cc1ncc(S(=O)(=O)Nc2ccnn2C2CCCCC2)[nH]1,-19.02
11,O=C(Nc1cc(-n2cccc2)ccc1F)N1CCCC1,-21.77
12,O=C(C1CCC1)N1CCCC(c2cccc(-n3ccnc3)n2)C1 (centres undefined),120
13,CC(NCCN1CCN(C(=O)C2CCCC2)CC1)c1cnn(C)c1 (centres undefined),3.842
14,O=C(Nc1ccccc1)[C@H]1O[C@H](CCN2CCNCC2)CC[C@@H]1O,1.571
15,C1CCN(CCOC2CCNCC2)C1,-3.216
16,CS(=O)(=O)N1C[C@@H]2CC[C@H](C1)N(C(=O)Cn1nc3ccccc3n1)C2,3.871
17,Cn1ccnc1CN1CCc2ncnc(N3CCCC(C#N)C3)c2CC1 (centres undefined),91.92
18,Cc1nc(C)n(CC2CCCN2Cc2cnc(C)s2)n1 (centres undefined),-0.1768
19,CCC(=O)N1CCCCC1c1nc(O)c2c(n1)CN(S(=O)(=O)CC)CC2 (centres undefined),126.4
20,CN(C)c1nc(N)nc(CSCCC(=O)Nc2ccc(F)cc2)n1,-6.74
21,Cc1cnccc1CNCc1ccc(OC23CCCN(CC2)C3)cc1 (centres undefined),106.9
22,CO[C@@H]1CC[C@H]2[C@H]1OCCN2C(=O)C1=CCCC1,4.441
23,Cc1ccc(N[C@@H]2CN(Cc3cc(C)on3)C[C@@H]3CCCO[C@@H]32)nn1.O=C(O)C(F)(F)F.O=C(O)C(F)(F)F,92.65
24,COc1cc2cc(C(=O)N[C@@H](C)C(=O)O)n(C)c2c(OC)c1OC,6.023
25,Cc1nn(C)c(C)c1C1CCCN1C(=O)CCCn1cccn1 (centres undefined),12.2
26,CC(C)CN1C[C@H](COCc2ccccc2)Oc2ncccc2C1=O,89.35

row,SMILES,Percent Effect [%]
1,CCCc1cc(NCc2nc(COC)no2)n2nccc2n1,-5.978
2,COC(=O)[C@H](CSC)Nc1nc(C2CCCC2)nc2c1cnn2C,-6.594
3,CC(NCCN1CCN(C(=O)C2CCCC2)CC1)c1ccccn1 (centres undefined),4.295
4,Cn1ccnc1CN1CCC2(COCCN(Cc3ccsc3)C2)C1 (centres undefined),14.38
5,CCn1ccnc1CN1CCN(c2ncnc3ccccc23)CC1,5.306
6,CCC(O)CN1CCN(C(=O)c2ccc(Cn3cccc3)cc2)CC1 (centres undefined),90.26
7,Fc1ccc(C2(NCc3ccccc3)CCOCC2)cc1,-10.48
8,CSCC[C@@H](CO)Nc1ccc(-c2nc(-c3ccccc3C)no2)cn1,8.283
9,CN1CC2(CCN(Cc3cc(Cl)ccc3OCC(=O)O)CC2)OC1=O,-19.61
10,c1ccc2c(CC3CN(Cc4nccs4)CCO3)cccc2c1 (centres undefined),-0.1296
11,O=C(NCc1cccs1)NCC(O)(c1cccs1)C1CC1 (centres undefined),4.96
12,Cn1nnc(C2(NC(=O)c3ccccc3)CCCC2)n1,-16.42
13,CCn1cc(CN(C)S(=O)(=O)c2ccc(NC(C)=O)cc2)cn1,5.791
14,CN1CCN(Cc2cccc(NCc3cc[nH]n3)c2)CC1,-14.54
15,Cc1c(C(=O)N(C)CC(C)O)sc2nc(C(F)(F)F)ccc12 (centres undefined),9.483
16,Cc1nc(CCCN2CCOCC2)n(Cc2ccc(F)cc2)n1,-6.384
17,Cc1[nH]c2ccccc2c1-c1ccnc(N[C@H](CO)CC(C)C)n1,64.61
18,O=C(CCc1nc(Cl)n[nH]1)NC1CCCN(CC2CCCCC2)C1 (centres undefined),-7.697
19,COCCN1CCC1c1cc(N)nc(C)n1 (centres undefined),66.06
20,Fc1ccc(-c2nnc(CN3CCCC3Cn3cccn3)o2)cc1 (centres undefined),88.78
21,CCCN(Cc1ccc(C#N)cc1)Cc1nnsc1Cl,8.987
22,O=C(NCC1CCCN1CCc1ccccc1)NCC1(O)CCC1 (centres undefined),3.682
23,c1cnc(-c2nc(CN3CCC(c4ccn[nH]4)CC3)cs2)nc1,-2.472
24,CNS(=O)(=O)CCCN1CCN(C(C#N)c2ccccc2)CC1 (centres undefined),112.4
25,Cc1cc(CN2CCCC2Cn2cncn2)no1 (centres undefined),1.75
26,CCCc1cc(NCCCC2CCOC2)n2nccc2n1 (centres undefined),-21.79

row,SMILES,Percent Effect [%]
1,Cc1ccc(CN2CCNC(=O)C2CC(=O)NCc2n[nH]c(C)n2)cc1 (centres undefined),3.294
2,CC/C=C(/C)C(=O)N1CCN(C2=NCC(C)S2)CC1 (centres undefined),-1.897
3,CN(C)C[C@@H]1[C@H]2CN(C(=O)c3cc(=O)[nH]c4ccc(F)cc34)C[C@@H]12,-6.499
4,c1ncn(CC2CN(Cc3csc(C4CCCC4)n3)CCO2)n1 (centres undefined),-2.779
5,O=C1CC(c2ncc(-c3ccc4c(c3)OCCO4)[nH]2)CN1C1CCCC1 (centres undefined),12.43
6,CCCc1cncnc1N1CCC(NCc2cc3ccccc3[nH]2)CC1,-18.7
7,CN1CCO[C@@H]2CN(C(=O)Cc3cccs3)CC[C@@H]2C1.O=C(O)C(F)(F)F,104.2
8,COc1ccc(NC(=O)CCc2c(C)nc3cc(O)nn3c2C)cn1,3.127
9,Cl.c1ccc(CNc2cc(C3CCCNC3)ccn2)nc1 (centres undefined),70.58
10,COc1cc(O)ccc1CN1CCN(C2CCc3ccccc3C2)CC1 (centres undefined),95.73
11,COc1cccc2c1OCC(NCc1cnn(-c3ccccc3F)c1)C2 (centres undefined),-11.75
12,COc1ccc2c(c1)C(=O)N(C)C1(CCN(CC=C(C)C)CC1)N2,-3.399
13,CC(=O)N1CCN(c2ccccc2CNc2cc(F)cc(F)c2)CC1,2.493
14,Cc1c(NCC(C)(C)C)cccc1C(=O)NCc1ncnn1C,-8.622
15,NC(=O)c1cnn2c1NCC(CNC1(c3ccccc3)CCC1)C2 (centres undefined),91.1
16,Cc1c(C(=O)N2CCC(N3CCCCC3)CC2)n(C)c2ccc(Cl)cc12,0.1052
17,CS(=O)(=O)N1CCC(O)(Cn2c(C3CC3)nc3ccccc3c2=O)CC1,-5.897
18,CCOc1ccc(CN(C)C(=O)NC(C)c2nncn2C)cc1 (centres undefined),-12.44
19,O=S(=O)(CCc1ccccc1)Cc1nc(C2CC2)no1,20.48
20,CN1CC(NC(=O)CCCc2cc(Cl)sc2Cl)CCC1=O (centres undefined),-9.281
21,Cc1nc2c(c(C)c1CC(=O)Nc1ccccc1F)c(=O)[nH]n2C,-18.93
22,O=S(=O)(CCNCc1cc(O)c2cc(F)ccc2n1)N1CCCC1,-19.62
23,c1coc(CN2CCc3ncnc(C4CCOC4)c3CC2)c1 (centres undefined),-7.93
24,CN(C)C(=O)c1cccc(NC(=O)c2cnn(C)c2)c1,-1.797
25,CCN1CC(=O)c2sc(NC(C)C)nc2C1,96.98
26,O=C(Cn1cc(I)cn1)N1CCCC1,17.91

row,SMILES,Percent Effect [%]
1,CCc1nccn1-c1cncc(C2CCCN2Cc2ccc(F)cc2)n1 (centres undefined),-3.137
2,Cc1ccc(OCC(=O)NC2CC2)nc1,-4.219
3,Cc1nc2oc(C(=O)N3CCOCC3)c(N)c2c2c1CCCC2,117.9
4,CN1C(=O)CO[C@H]2CN(C(=O)Nc3ccc(F)cc3)C[C@H]21,-3.92
5,COCC1c2c(cnn2C)CCN1C(=O)c1cccn1C.O=C(O)C(F)(F)F (centres undefined),106
6,NC(=O)c1cn[nH]c1C1CCCN1C(=O)COc1ccccc1 (centres undefined),125.9
7,Cc1nc(CN2CCCC(Cn3cc(CCO)nn3)C2)c[nH]1 (centres undefined),12.54
8,COc1cc(N(C)CCC(O)c2ccccc2)ncn1 (centres undefined),13.13
9,COCC1c2c(cnn2C)CCN1C(=O)c1cscn1.O=C(O)C(F)(F)F (centres undefined),127.3
10,CCCc1nnc2sc(-c3cc(C(C)C)n[nH]3)nn12,120.9
11,O=S(=O)(CC1CCOCC1)NCc1ncc(-c2ccccc2)o1,-9.674
12,Cc1nn(C)cc1-c1nn2c(C(F)(F)F)nnc2s1,115.5
13,CCCc1nc(CN2CCOC(Cn3cncn3)C2)no1 (centres undefined),3.436
14,CCOCC1CN(Cc2cc(C)on2)Cc2cn(C)nc21 (centres undefined),-1.224
15,O=C(O)CCc1nc2nccc(C(F)(F)F)n2n1,112.1
16,O=S(=O)(c1cccs1)N1CCC(c2nc(-c3cccs3)no2)CC1,1.77
17,COC(C)(C)C(=O)N1Cc2cnc(C(C)(C)C)nc2C1,5.24
18,CCOC(=O)CC1CCCCN1C(=O)c1cnc(C)cn1 (centres undefined),6.285
19,CC(=O)c1cccc(S(=O)(=O)N2CSCC2C(=O)NCC(F)(F)F)c1 (centres undefined),8.95
20,CO[C@H]1CN(C(=O)c2ccc(C)o2)[C@@H]2CCCO[C@H]12,2.722
21,Cl.c1cnc(N2CCCC(NCc3ccc(-n4ccnc4)cc3)C2)nc1 (centres undefined),24.04
22,COc1ccc(CNC(=O)NCc2c(C)cc(C)[nH]c2=O)cc1,-8.384
23,CC(C)COC1CCN(C(=O)c2ccc(C(F)(F)F)[nH]c2=O)CC1,17.18
24,CCn1nc(CC(C)C)cc1C(=O)NCCS(=O)(=O)N(C)C,162.2
25,COc1ccc(OC)c(Sc2ncccc2C(=O)NCC2CC2)c1,167.1
26,O=C(NCC1CC1)c1nc2c(o1)CN(CC1CC1)C2.O=C(O)C(F)(F)F,-8.922
